This is part of a sample that, as a whole, favours compounds with a hit. Of some 83,000 tested, about 20% had one in any assay.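 Results are percent growth after 48 hours of single-concentration exposure. 100 means growth as in untreated cells, lower positive values show inhibition; negative values down to -100 show cell death.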 Calls of active or inactive are those of the source. Rule for the calls: active = growth percent below 10; inactive = the rest.

The test system of one test is UACC-62 melanoma. Put plainly: NCI-60 one-dose screen, 48 h (100 = growth as untreated, 0 = no growth, -100 = all killed). As to conditions: 10 µM unless noted.
As to `CC1(C(=O)O)CCC(N)(C(=O)O)C1(C)C` (stereo unspecified), the growth is 107% (inactive). Take `O=C(Nc1cccc(F)c1)c1cc(=O)[nH]c2cc(Br)ccc12`: the growth was 34.4% (inactive). On to `N#Cc1c(Cl)nc(SCC2CO2)nc1-c1ccccc1` (stereo unspecified), for which the growth was 107% (inactive). Same read-out and setting: to `CC1Cc2c(Cl)ncnc2N(C)c2ccc(Cl)cc21` (stereo unspecified) belongs 11.8% (inactive).

In the case of `CCCc1cc2cc(-n3nc(C)c4c3CC(C)(C)CC4=O)cc(NC3CCSCC3)c2c(=O)[nH]1`, the growth is 53.2% (inactive). Regarding `O=C(O)c1cn(C2CC2)c2cc(N3CCN(Cc4cc(Cl)ccc4O)CC3)c(F)cc2c1=O`, the growth was 54.9% (inactive). Still for that read-out and setting: with `COc1ccc2nc3cc(Cl)ccc3c(Nc3ccc(O)c(CN4CCCC4)c3)c2c1` the figure was 51.9% (inactive); with `COc1ccc(C(=O)c2nccc3cc(OC)c(OC)cc23)cc1OC`, 96.4% (inactive). Still for that read-out and setting: with `CC1Cc2c(Cl)ncnc2N(C)c2ccc(O)cc21` (stereo unspecified) the figure was 33.8% (inactive); with `COc1ccc(-c2cc(-c3ccccc3)nc(NCCNc3ccnc4cc(Cl)ccc34)n2)cc1`, -89.9% (active). Regarding `Cn1cc(-c2noc(C(=O)c3cn(C)c4ncc(Br)cc34)n2)c2ccccc21`, the growth was 89.3% (inactive). As to `O=C1CN(Cc2ccc(C(=O)NO)cc2)C(=O)[C@@H](Cc2ccccc2)N1`, the growth was 99.2% (inactive).

Regarding `O=C1/C(=C/c2ccc(OCc3ccccc3)cc2)Oc2cc(OCCN3CCCCC3)ccc21`, the growth was 61% (inactive). The same measure, in the same setting: to `COC(=O)[C@@H](NC(=O)NC(=O)NC(=O)CI)C(C)C` belongs 83.1% (inactive). On to `c1ccc2c(c1)CN(CCCN1CCOCC1)C2`, for which the growth was 96.7% (inactive).

For `Clc1ccccc1/C=N\Nc1ccccn1`, the growth was 85.3% (inactive). Consider `CN(C)CCCNc1nc(-c2cccc(C(Cl)(Cl)Cl)c2)nc(C(Cl)(Cl)Cl)n1`, for which the growth was 99.6% (inactive). As for `CC1(C)CC[C@]2(C(N)=O)CC[C@]3(C)C(=CC[C@@H]4[C@@]5(C)C/C(=C/c6ccncc6)C(=O)C(C)(C)[C@@H]5CC[C@]43C)[C@@H]2C1`, the growth is -79.7% [100 µM] (active).

Consider `COc1ccc(N(c2nc(-c3ccc([N+](=O)[O-])cc3)cs2)C(C)C)cc1`, for which the growth was 68.4% (inactive). In the case of `CCOc1ccc(/C=C(\C#N)c2cc3ccccc3[nH]2)cc1`, the growth was 43.9% (inactive). The same measure, in the same setting: with `c1coc2occoc=2o1` the figure was 102% (inactive); with `COc1cc2c(c(OC)c1)C1c3cc(OC)ccc3NC(=O)N1CC2` (stereo unspecified), 66% (inactive). Still for that read-out and setting: with `CCC(C)[C@H](NC(=O)NC(=O)NC(=O)CI)C(=O)OC` (stereo partly specified) the figure was 88.9% (inactive).

For the next test, the system named is LOX IMVI melanoma. Described as above. The conditions noted are these: 10 µM unless noted.
Consider `CCOC(=O)c1cnc2ccc(Br)cc2c1Nc1cccc(S(N)(=O)=O)c1`, for which the growth was 101% (inactive).

Take `CCCCC(CCCCCC(CCCC)C1NC(C)Cc2cc(OC)c(OC)cc21)C1NC(C)Cc2cc(OC)c(OC)cc21` (stereo unspecified): the growth is -99.1% (active).

For the compound `O=C(N=c1n(-c2ccccc2)nc2n1CCN2C1=NCCN1C(=O)c1ccc(Cl)cc1)c1ccc(Cl)cc1`, the growth is 86.6% (inactive). Same read-out and setting: with `O=C(OCc1ccc2c(Cl)cc(Cl)c(O)c2n1)N1CCN(C(=O)c2cc3cc(F)ccc3[nH]2)CC1` the figure was 12.2% (inactive); with `CC1=C/C(=C(\c2cc(C)c(O)c(C(=O)O)c2)c2c(Cl)cccc2Cl)C=C(C(=O)O)C1=O`, 95.7% (inactive); with `COc1ccc(C(=O)CCC(=O)O)cc1`, 90.2% (inactive). Same read-out and setting: to `COc1cc(NCc2ccccc2O)c2ncccc2c1` belongs 83.9% (inactive). For the compound `O=C(Oc1ccc(Cl)cc1[N+](=O)[O-])Oc1ccc(Cl)cc1[N+](=O)[O-]`, the growth is 111% (inactive). Still for that read-out and setting: with `COc1ccc(-c2cc(-c3ccc(OC)c(OC)c3)nc(SCCCCCC(=O)NO)n2)cc1` the figure was 56.9% (inactive). Still for that read-out and setting: with `O=C(NCCCNC(=O)OCc1ccc2cccc(O)c2n1)OCc1ccc2cccc(O)c2n1` the figure was -73.2% (active); with `CCCCNC(=O)NS(=O)(=O)Cc1ccccc1`, 107% (inactive); with `Nc1cccc2c1C(=O)c1cccc(NC(=O)c3ccccc3)c1C2=O`, 8.96% (active). On the same count and under the same terms, with `Cc1cc(NN=C(c2ccc(O)cc2)c2ccc(O)cc2)c([N+](=O)[O-])cc1[N+](=O)[O-]` the figure was 25.3% (inactive); with `CC1(C(=O)O)CCC(N)(C(=O)O)C1(C)C` (stereo unspecified), 109% (inactive); with `O=C(Nc1cccc(F)c1)c1cc(=O)[nH]c2cc(Br)ccc12`, 43.1% (inactive). `N#Cc1c(Cl)nc(SCC2CO2)nc1-c1ccccc1` (stereo unspecified): the growth was 98.4% (inactive). Still for that read-out and setting: with `CC1Cc2c(Cl)ncnc2N(C)c2ccc(Cl)cc21` (stereo unspecified) the figure was -69.3% (active); with `CCCc1cc2cc(-n3nc(C)c4c3CC(C)(C)CC4=O)cc(NC3CCSCC3)c2c(=O)[nH]1`, 54.8% (inactive). As to `O=C(O)c1cn(C2CC2)c2cc(N3CCN(Cc4cc(Cl)ccc4O)CC3)c(F)cc2c1=O`, the growth is 57.1% (inactive). Still for that read-out and setting: to `CC1Cc2c(Cl)ncnc2N(C)c2ccc(O)cc21` (stereo unspecified) belongs 11.9% (inactive); to `COc1ccc(-c2cc(-c3ccccc3)nc(NCCNc3ccnc4cc(Cl)ccc34)n2)cc1`, -79% (active).

Consider `O=C1CN(Cc2ccc(C(=O)NO)cc2)C(=O)[C@@H](Cc2ccccc2)N1`, for which the growth is 111% (inactive). As for `O=C1/C(=C/c2ccc(OCc3ccccc3)cc2)Oc2cc(OCCN3CCCCC3)ccc21`, the growth is 52.3% (inactive). With `COC(=O)[C@@H](NC(=O)NC(=O)NC(=O)CI)C(C)C`, the growth is -77.4% (active). On to `c1ccc2c(c1)CN(CCCN1CCOCC1)C2`, for which the growth is 107% (inactive). For `Clc1ccccc1/C=N\Nc1ccccn1`, the growth was 93% (inactive).

Take `CN(C)CCCNc1nc(-c2cccc(C(Cl)(Cl)Cl)c2)nc(C(Cl)(Cl)Cl)n1`: the growth was 87.7% (inactive). Take `CC1(C)CC[C@]2(C(N)=O)CC[C@]3(C)C(=CC[C@@H]4[C@@]5(C)C/C(=C/c6ccncc6)C(=O)C(C)(C)[C@@H]5CC[C@]43C)[C@@H]2C1`: the growth is -51.4% [100 µM] (active). On the same count and under the same terms, to `COc1ccc(N(c2nc(-c3ccc([N+](=O)[O-])cc3)cs2)C(C)C)cc1` belongs 80.9% (inactive); to `CCOc1ccc(/C=C(\C#N)c2cc3ccccc3[nH]2)cc1`, 46.4% (inactive); to `c1coc2occoc=2o1`, 102% (inactive). For the compound `COc1cc2c(c(OC)c1)C1c3cc(OC)ccc3NC(=O)N1CC2` (stereo unspecified), the growth was 89.7% (inactive). Same read-out and setting: with `CCC(C)[C@H](NC(=O)NC(=O)NC(=O)CI)C(=O)OC` (stereo partly specified) the figure was -79.2% (active).

Values taken from PubChem BioAssay (NCI).
